Only some compounds are listed: those with a hit (about 8.1% of all), similar ones and a draw of the others.
Gal4-VP16 FLuc: VP16 counterscreen qHTS for inhibitors of ROR gamma transcriptional activity | Drosophila S2 Gal4-VP16 UAS-luciferase, luminescence, 20 h | Potency, µM (titrated, usually from 53.6 µM), without a hit: at the top dose activity, negative = inhibition, hits mostly inhibitors | actives 3.5% (n = 310,000) | AID 2546, 2010;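 further: Gal4-VP16 expression switched on by copper sulfate through the metallothionein promoter; on the % scale 0 is the no-effect control and ±100 the full control effect; nearly all actives have a fitted effect of over 50% in size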
PINK1 modulator: A Quantitative High throughput Screen to Identify Chemical Modulators of PINK1 Expression; AID 624263, 2012; Potency, µM (doses to about 76.6 µM), for inactives: at the highest dose activation (PINK1 increase), most hits filed as activators; PINK1 immunofluorescence, high-content cytometry, 24 h; actives 0.2% (n = 410,000); active means well fitted activation curve with a large enough effect; inconclusive means small, poorly fitted or top-dose-only effect; cell line not stated here; further: % of control where 0% means no effect; nearly all actives have a fitted effect of over 65% in size
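PINK1 protein level read as immunofluorescence by microplate cytometer in a fixed, stained stable cell line after 24 h exposure to five compound concentrations, with CCCP as control.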
Epigenetic derep: Quantitative High-Throughput Screen for Regulators of Epigenetic Control | murine LDR cells, GFP reporter derepression, 30 h | Potency, µM (titrated, usually from 53.9 µM), without a hit: top-dose GFP activation, hits mostly activators | actives 0.2% (n = 280,000); further: % of control where 0% means no effect; nearly all actives have a fitted effect of over 60% in size
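Murine LDR cells bearing a silenced CMV-driven GFP reporter were exposed to compound for 30 h at 37 C. After PBS washes, GFP-positive cells (20-120 um objects) counted by laser-scanning microplate cytometry.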
Sfp PPTase inh: qHTS Assay for Inhibitors of Bacillus subtilis Sfp phosphopantetheinyl transferase (PPTase); Biochemical Sfp PPTase activity, qHTS; actives 3.5% (n = 310,000); AID 1490, 2009; 4'-phosphopantetheinyl transferase ffp (Bacillus subtilis), Q9F4F7; Potency, µM, for the others: largest response in the series, negative = inhibition, usual class: inhibitors;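 further: the enzyme is Sfp with the accession as filed and its product quenches rhodamine fluorescence; 0% = enzyme reaction without inhibitor and -100% = no enzyme wells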
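Fluorescence-quenching assay with 15 nM Sfp, 5 uM rhodamine-CoA and 12.5 uM BHQ-2-labelled ybbR peptide in pH 7.6 Hepes/MgCl2 buffer. Enzyme was pre-incubated with compound for 15 min at room temperature. Rate was taken from the 30-min fluorescence change (525/598 nm).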
ClpP mod: qHTS Assay for Activators of ClpP; actives 1.9% (n = 340,000); ATP-dependent Clp protease proteolytic subunit (Bacillus subtilis (strain 168)), P80244; AID 651965, 2013; purified B. subtilis ClpP, FRET peptide cleavage, 20 min; Potency, µM (highest dose often 57.5 µM), for inactives: top-dose activity change, negative = active; active means well fitted falling curve with a large enough effect; inconclusive means small, poorly fitted or top-dose-only effect; inactive means no such curve, though single readings can be large or run the other way; further: the source files actives as falling curves though it sought activators and does not explain the sign; nearly all actives have a fitted effect of over 65% in size
Target sequence (P80244 whole entry, looked up): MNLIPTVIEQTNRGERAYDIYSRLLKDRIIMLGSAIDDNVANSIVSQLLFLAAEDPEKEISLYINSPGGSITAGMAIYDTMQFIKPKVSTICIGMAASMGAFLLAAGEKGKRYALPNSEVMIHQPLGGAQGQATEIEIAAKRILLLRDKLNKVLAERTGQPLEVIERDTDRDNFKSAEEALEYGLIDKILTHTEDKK
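ClpP 10 microg/mL final, pH 8 Tris/KCl buffer with BSA, glycerol, Tween-20; compound pinned in; FRET-FV substrate; RT 20 min; Ex320/Em430; ΔFRET vs ADEP 5.8 microM, DMSO, no enzyme.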
RORg inh: qHTS for inhibitors of ROR gamma transcriptional activity; Nuclear receptor ROR-gamma (Mus musculus), P51450; Drosophila S2 Gal4-RORgamma UAS-luciferase reporter, 20 h; Potency, µM (doses to about 53.6 µM), inactives show top-dose activity change, negative = inhibition, usual class: inhibitors; actives 5.4% (n = 310,000); AID 2551, 2010; further: on the % scale 0 is the no-effect control and ±100 the full control effect; nearly all actives have a fitted effect of over 60% in size
Target sequence (P51450 whole entry, looked up, the tested form may be a part): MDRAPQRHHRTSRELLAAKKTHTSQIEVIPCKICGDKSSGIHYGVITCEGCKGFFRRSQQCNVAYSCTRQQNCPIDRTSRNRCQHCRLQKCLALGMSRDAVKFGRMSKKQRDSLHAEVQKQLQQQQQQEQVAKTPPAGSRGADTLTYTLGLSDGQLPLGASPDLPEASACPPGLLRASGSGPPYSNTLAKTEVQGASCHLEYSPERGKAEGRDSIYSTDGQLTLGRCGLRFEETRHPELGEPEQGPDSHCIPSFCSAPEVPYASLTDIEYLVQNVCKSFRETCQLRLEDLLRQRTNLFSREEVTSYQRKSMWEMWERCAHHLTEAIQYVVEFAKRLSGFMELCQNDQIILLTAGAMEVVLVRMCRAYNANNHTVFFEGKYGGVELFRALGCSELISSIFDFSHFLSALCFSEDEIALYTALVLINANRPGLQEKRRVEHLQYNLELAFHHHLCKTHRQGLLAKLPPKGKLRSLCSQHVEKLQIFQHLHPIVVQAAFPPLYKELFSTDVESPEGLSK
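Read-out: Photinus luciferase luminescence; inhibitors lower reporter signal. Insect Schneider cells with Gal4-ROR gamma fusion under metallothionein promoter, UAS reporter; 700 uM final copper sulfate induction, 20 hr, ambient temperature.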
* hit, by the source's call; ! = a repeat was not active; [ ] = another dose, or the depositor's remark. Unless noted, the call rests on the fitted dose curve; in most records, active means well fitted curve in the direction sought with a large enough effect; inconclusive means small, poorly fitted or top-dose-only effect, or another doubt; inactive means no such curve, though single readings can be large; an effect the other way counts as inactive or inconclusive. Potency means the concentration at half of the fitted maximal effect.

How did Cc1ccc(C)c(NC(=S)NCCN2CCOCC2)c1 do in these assays?
PINK1 modulator: -2%; ClpP mod: 1%

What do the screens show for `O=C(CCCN1CCOCC1)c1ccc2c(c1)OCCO2`?
Gal4-VP16 FLuc: inconclusive; Epigenetic derep: 13%; Sfp PPTase inh: 7%; ClpP mod: -2%; RORg inh: inconclusive

Results for S=c1[nH]nc(-c2ccc(Br)cc2)n1-c1ccc(Br)cc1 ?
Gal4-VP16 FLuc: inconclusive; PINK1 modulator: 1%; Sfp PPTase inh: 22%; ClpP mod: -5%; RORg inh: 11µM*

How did CCOC(=O)c1[nH]cnc1C(=O)Nc1ccc([N+](=O)[O-])cc1 do in these assays?
Gal4-VP16 FLuc: -12%; PINK1 modulator: 3%; Sfp PPTase inh: 11%; RORg inh: 0%

How did CCOC(=O)N1CCN(C(=S)NC(=O)c2c(-c3c(Cl)cccc3Cl)noc2C)CC1 do in these assays?
Gal4-VP16 FLuc: 0.79µM*; PINK1 modulator: 1%; Epigenetic derep: 16%; Sfp PPTase inh: 6%; RORg inh: 0.25µM*

How did Oc1ccc(/C=N/NC(=S)NC2CC3CCC2C3)cc1 (stereo not drawn) do in these assays?
Gal4-VP16 FLuc: 11µM*; PINK1 modulator: 2%; Epigenetic derep: 2%; Sfp PPTase inh: 0%; RORg inh: 2.5µM*

What do the screens show for `O=C(N/N=C/C=C\c1ccccc1[N+](=O)[O-])c1cccs1`?
Gal4-VP16 FLuc: inconclusive; PINK1 modulator: -2%; Epigenetic derep: 2%; Sfp PPTase inh: 4%; ClpP mod: -1%; RORg inh: 14µM*

Results for CC(=O)N1c2ccccc2C(C)(c2ccc(C)cc2)CC1(C)C (stereo not drawn) ?
PINK1 modulator: 6%; Epigenetic derep: -3%; ClpP mod: 2%

Results for CNc1oc(-c2ccc(OCc3ccccc3)cc2)nc1C#N ?
Gal4-VP16 FLuc: 1%; PINK1 modulator: inconclusive; Epigenetic derep: 2%; Sfp PPTase inh: -15%; ClpP mod: 35µM*; RORg inh: 15%

Results for COc1ccc(CNC(=O)c2ccc3c(c2)CCN3S(=O)(=O)c2ccc(C)cc2)cc1 ?
PINK1 modulator: 4%; Epigenetic derep: -4%; ClpP mod: 0%

What do the screens show for `COC(=O)c1ccccc1NC(=O)NCc1cccnc1`?
Gal4-VP16 FLuc: -8%; PINK1 modulator: -2%; Epigenetic derep: -1%; Sfp PPTase inh: 12%; ClpP mod: 28µM*; RORg inh: -6%

Results for CCOc1cccc(/C=N/Nc2ccc(S(=O)(=O)N(CC)CC)cn2)c1O ?
Gal4-VP16 FLuc: 3.2µM*; PINK1 modulator: 2%; Epigenetic derep: -5%; Sfp PPTase inh: -2%; ClpP mod: 1%; RORg inh: 1µM*

What do the screens show for `N#Cc1ccc2c(c1)nc1ccccn12`?
Gal4-VP16 FLuc: -3%; PINK1 modulator: 0%; Epigenetic derep: -4%; Sfp PPTase inh: 4%; RORg inh: 14%

What do the screens show for `CN(C)C(=S)c1ccccc1`?
Gal4-VP16 FLuc: 9%; PINK1 modulator: 1%; Epigenetic derep: 6%; Sfp PPTase inh: 20µM*; ClpP mod: 2%; RORg inh: -5%

What do the screens show for `COc1ccc(NS(=O)(=O)c2csc(C(=O)Nc3ccccc3)c2)cc1`?
Gal4-VP16 FLuc: 20µM*; PINK1 modulator: 1%; Epigenetic derep: -4%; Sfp PPTase inh: -3%; RORg inh: 13µM*

Results for CC/C=C\C/C=C\C/C=C\CCCCCCCCCCCC(=O)O ?
Gal4-VP16 FLuc: 4%; Epigenetic derep: 5%; Sfp PPTase inh: 15%; RORg inh: -1%

Results for N=c1c2c(-c3ccccc3)c(-c3ccccc3)n(Cc3ccco3)c2ncn1CCCn1ccnc1 ?
Gal4-VP16 FLuc: inconclusive; PINK1 modulator: -1%; Epigenetic derep: 0%; Sfp PPTase inh: -7%; ClpP mod: 2%; RORg inh: inconclusive

How did CCCCn1c(/C=N/Nc2nc3ccccc3[nH]2)nc2ccccc21 do in these assays?
Gal4-VP16 FLuc: 1.6µM*; PINK1 modulator: 16%; Epigenetic derep: inconclusive; Sfp PPTase inh: inconclusive; ClpP mod: -8%; RORg inh: 1.8µM*

Results for Cc1cccc(N2CCN(C(=O)c3ccc4nc(N5CCC(C)CC5)sc4c3)CC2)c1C ?
PINK1 modulator: -1%; Epigenetic derep: -3%; ClpP mod: -5%

How did O=C(Nc1nc(-c2ccco2)c(-c2ccco2)s1)C1CCC1 do in these assays?
Gal4-VP16 FLuc: -12%; PINK1 modulator: inconclusive; Epigenetic derep: 0%; Sfp PPTase inh: 28µM*; ClpP mod: inconclusive; RORg inh: inconclusive

How did Cc1ccccc1NC(=O)Cn1nnc(C(=O)NCCc2ccccc2)c1N do in these assays?
PINK1 modulator: 0%; Epigenetic derep: 2%; ClpP mod: 0%

What do the screens show for `O=S(=O)(NCC(c1ccc2c(c1)OCO2)N1CCOCC1)c1ccc(Br)cc1` (stereo not drawn)?
PINK1 modulator: -1%

How did CC(C)(C)c1ccc(C(=O)NCCCN2CCN(CCCNC(=O)c3ccc(C(C)(C)C)cc3)CC2)cc1 do in these assays?
Gal4-VP16 FLuc: 13µM*; PINK1 modulator: -4%; Epigenetic derep: -1%; Sfp PPTase inh: inconclusive; ClpP mod: -11%; RORg inh: 7.1µM*

What do the screens show for `COC(=O)C1=CN(Cc2cccs2)C=C(C(=O)OC)C1c1cccc(OC)c1OC`?
Gal4-VP16 FLuc: -4%; Epigenetic derep: -1%; Sfp PPTase inh: 17%; ClpP mod: 32µM*; RORg inh: -1%

How did C/C(=N/NC(=O)CNC(=O)/C=C/c1ccco1)c1ccc(Cl)cc1 do in these assays?
Gal4-VP16 FLuc: -3%; PINK1 modulator: 11%; Epigenetic derep: 1%; Sfp PPTase inh: inconclusive; ClpP mod: 28µM*; RORg inh: 22%

What do the screens show for `Cc1ccc(/C=C/C(=O)NCc2cccs2)c(C)c1`?
Gal4-VP16 FLuc: -18%; PINK1 modulator: 6%; Epigenetic derep: 2%; Sfp PPTase inh: 19%; RORg inh: -32%
